Bioassay records deposited in PubChem by National Center for Advancing Translational Sciences (NCATS).
Nrf2 activator: qHTS of Nrf2 Activators | AID 624171, 2012 | Potency, µM (highest dose often 46.1 µM), hits mostly activators | AREc32 ARE-luciferase reporter (MCF7-derived line), luminescence, 24 h | 0.31% of 410,000 active; also: nearly all actives have a fitted effect of over 65% in size
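Reporter line AREc32 (ARE-Fluc), seeded overnight in OPTI-MEM with 5% FBS; compound pin-transferred, 24 hr at 37 deg C, 5% CO2; luminescent read-out.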
D3 ag: qHTS of D3 Dopamine Receptor Agonist: qHTS | D3R DiscoveRx beta-arrestin cells, luminescence, 90 min | D(3) dopamine receptor (Homo sapiens), P35462 | 0.58% of 410,000 active | max activation, %; in the data active = max activation above about 30%
Target sequence (P35462 whole entry, looked up): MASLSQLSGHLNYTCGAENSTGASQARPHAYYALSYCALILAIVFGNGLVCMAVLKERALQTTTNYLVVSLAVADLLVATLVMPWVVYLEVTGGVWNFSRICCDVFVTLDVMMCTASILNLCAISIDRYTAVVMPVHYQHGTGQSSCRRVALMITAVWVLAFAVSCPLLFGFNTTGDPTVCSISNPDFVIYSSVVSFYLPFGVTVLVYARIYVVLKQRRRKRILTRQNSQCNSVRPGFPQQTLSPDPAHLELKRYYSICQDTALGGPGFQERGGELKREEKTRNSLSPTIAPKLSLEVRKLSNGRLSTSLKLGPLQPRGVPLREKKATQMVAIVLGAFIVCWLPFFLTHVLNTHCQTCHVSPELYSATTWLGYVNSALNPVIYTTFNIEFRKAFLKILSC
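Agonist mode: compounds and dopamine controls were applied to plated cells for 90 min at 37 degrees C after an overnight attachment at 1500 cells/well. Luminescent read-out followed 30 - 60 minutes at room temperature with DiscoveRx detection reagent.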
GRP78 ERSR act: qHTS for Inducers of the Endoplasmic Reticulum Stress Response (ERSR) in Human Glioma: qHTS | AID 602332, 2012 | Potency, µM, hits mostly activators | U87-MG GRP78 promoter luciferase reporter, 16 h | 0.02% of 420,000 active; also: series mostly up to about 76 µM; nearly all actives have a fitted effect of over 35% in size
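Stably transfected U87-MG human glioma cells carrying a GRP78-based luminescent sensor were seeded at 1000 cells/well, pin-dosed with compounds and incubated 16 h. Luciferase reagent was then added, and end-point luminescence was read after 10 min at room temperature.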
DRD3 antagonist: qHTS of D3 Dopamine Receptor Antagonist: qHTS. max response, negative = inhibition, %. D3R cells, DiscoveRx beta-arrestin luminescence, antagonist mode; hits give low values. 2.5% of 360,000 active; in the data active = max response below about -50%
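Cells plated overnight at 1500 cells/well, then exposed to library compounds with dopamine controls for 90 minutes at 37 degrees C. DiscoveRx reagent added for 30–60 minutes at room temperature; luminescence read, quantitative HTS format.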
A number is an active result; – = inactive; ? = inconclusive; · = no result shown; [ ] = another dose, or the depositor's remark. Rows were chosen to be rich in hits. Some 3% of all compounds tested hit in one or more screens of this group. Unless noted, calls follow the shape of the dose curve; as a rule, active = well fitted curve in the direction sought with a large enough effect; inconclusive = small, poorly fitted or top-dose-only effect, or another doubt; inactive = no such curve, though single readings can be large; an effect the other way counts as inactive or inconclusive.

SMILES	Nrf2 activator	D3 ag	GRP78 ERSR act	DRD3 antagonist
CCOC(=O)C1CCN(C(=O)Cn2ncc3c4ccccc4n(Cc4ccccc4)c3c2=O)CC1	–	–	32µM	·
CN(C)c1ccc(N=Nc2ccnc3ccccc23)cc1	·	·	–	·
COc1ccc(C(=O)c2sc(Nc3cccc(OC)c3)c(C(=O)Nc3cccc(C)c3C)c2N)cc1	–	–	13µM	–
Cc1ccsc1/C=N\NC(=O)c1cc(C(C)(C)C)[nH]n1	–	–	–	-67
CCOC(=O)C1CCN(Cc2ccc(F)c(Br)c2)CC1	–	–	–	-78
O=C(Nc1cccc(Cl)c1)C1CCCN(S(=O)(=O)c2cnc[nH]2)C1 (configuration not stated)	–	–	–	–
COc1ccccc1-c1ccc(C(=O)N(C)CC2COCCO2)c(N2CCN(c3ccccc3F)CC2)n1 (configuration not stated)	·	·	–	·
COc1ccc(CN2CCN(C(=O)c3ccco3)CC2)c(OC)c1OC	–	43.1	–	–
COc1ccc(S(=O)(=O)Cc2ccc(C(=O)NCCCN3CCc4ccccc4C3)o2)cc1	–	–	–	-91.6
CCN1CCN(C(=O)/C=C/c2ccc(C(C)C)cc2)CC1	–	–	–	?
C=CCN1C2CCCC1CC(NC(=S)Nc1ccc(Cl)cc1)C2 (configuration not stated)	–	–	–	–
CC12CCC(C(=O)N(CC(O)CN3CCN(Cc4ccccc4)CC3)C1=O)C2(C)C (configuration not stated)	–	–	–	–
Cc1cc(-c2ccnc(-n3ncc(C(=O)N(C)Cc4nccs4)c3C)n2)c(C)s1	·	·	–	·
Cc1c(C(=O)NCCc2ccncc2)cnn1-c1nccc(-c2ccccc2C(F)(F)F)n1	·	·	–	·
Cc1cc(-c2sccc2C)nc(-n2cccc2)n1	5.62µM	–	–	–
CC1(C)CC(=O)C2=C(C1)Nc1cc(Cl)ccc1S2	–	30.7	–	–
COc1ccc2[nH]c3c(=S)nc[nH]c3c2c1	–	–	–	-56
CCOC(=O)CCCNC(=O)c1cncc(Br)c1	–	31	–	–
COc1ccc(C(C)=O)cc1CSc1nc(Nc2ccc(F)c(F)c2)c2ccccc2n1	–	–	–	·
Cc1ccc(Cl)cc1-c1cc(C(=O)NCC2CCCCC2)[nH]n1	–[9.22 µM]	–	–	-69.9
COc1ccc(CN2CCNC(=O)C2CC(=O)NC2CCCCCC2)c(F)c1 (configuration not stated)	–	–	–	-69
CC(O)C1CCC2C3CCC4CC(O)CCC4(C)C3CCC12C (configuration not stated)	·	·	–	·
COc1cc2c(NC3CCN(C)CC3)nc(N3CCCCC3)nc2cc1OCCOCCN1CCCC1	·	·	–	·
O=C(c1n[nH]c2c1CCCC2)N1CCOc2ccc(C(O)C(c3ccccc3)c3ccccc3)cc2C1 (configuration not stated)	·	·	–	·
O=C(CSc1nc2ccsc2c(=O)n1NC(=O)c1ccccc1)Nc1nccs1	–	–	–	-59.5
SMILES	Nrf2 activator	D3 ag	GRP78 ERSR act	DRD3 antagonist
COc1ccc(-c2n[nH]c3c2cnc2cc(OC)c(OC)cc23)cc1	–	–	–	·
CCc1cc2c(NCCN3CCCCC3)ncnc2s1	–	–	–	-86
CN(C)c1ccc(/C=C/c2ccnc3ccc(N)cc23)cc1	·	·	–	·
Cc1cccc(NC(=O)Cn2cc(C(=O)C3CCCCC3)c3ccccc32)c1C	–	–	–	·
O=C(c1ccco1)N1CCN(CC(O)COc2ccc3oc4ccccc4c3c2)CC1 (configuration not stated)	–	41.2	–	–
CN(C)CC(C)(C)CNC(=O)c1cnn(-c2nccc(-c3ccc4c(c3)OCO4)n2)c1-c1ccco1	·	·	–	·
CCN(CC)CCSc1nnc2c3cc(F)ccc3n(Cc3ccccc3)c2n1	–	–	–	?
COc1cccc(Oc2cc(NN3CCCCC3)c([N+](=O)[O-])cc2[N+](=O)[O-])c1OC	–	–	–	-65
CCc1ccccc1OCC(=O)NCC1COc2ccccc2O1 (configuration not stated)	–	–	–	–
CCOC(=O)c1cnc(-n2nc(C)cc2C)nc1NC(C)c1ccccc1 (configuration not stated)	–	–	–	-59
COc1cc(C(Nc2ccccn2)c2ccc3ccc(C)nc3c2O)cc(OC)c1O (configuration not stated)	?	–	–	?
CC(C)(C)n1ncc2c(=O)n(Cc3ccc(F)cc3)cnc21	·	·	–	·
Cc1nc2cc(-c3sccc3-n3cccc3)nn2c(C)c1C	–	–	–	–
CN1CCN(c2nc(-c3ccccn3)nc3ccccc23)CC1	–	–	–	-51
CN(CCc1ccccn1)Cc1ccc(Cl)c(Cl)c1	–[9.22 µM]	–	–	-51
COc1cc(N)c(N)cc1OC	·	·	–	·
CC(C)(C)n1ncc2c(=O)n(Cc3ccc(SC(F)(F)F)cc3)cnc21	·	·	–	·
COc1ccc(OC)c(CN2CCOc3ccc(C(O)c4cccnc4)cc3C2)c1 (configuration not stated)	·	·	–	·
Cn1c(-c2ccc(F)cc2)cnc1NCc1ccc(C#N)cc1	–	–	–	-73
NC(=O)C1=C[C@@H](c2ccc(C(F)(F)F)cc2)C[C@@H](OCc2ccc(CO)cc2)O1	–	–	–	-56
CC1CN(C(=O)Cn2cnc3c2c(=O)n(C)c(=O)n3C)CC(C)O1 (configuration not stated)	–	–	–	?
Cc1ccc(CN2CCN(CC3CC4C=CC3C4)CC2)cc1 (configuration not stated)	–	–	–	-60
CCOc1ccccc1OCCN1CCCC1	–	–	–	–
O=[N+]([O-])c1ccc(O)c(/C=N/n2c(CO)nc3ccccc32)c1	–	–	–	-54
COc1ccc(/C=N\NC(=O)CCN2CCN(c3ccccc3)CC2)cc1OC	–	–	–	?
Cc1cc(OCCN2CCCCCC2)ccc1[N+](=O)[O-]	–	–	–	-68.0
Cc1cc(C(=O)NCc2nnc3n2CCN(Cc2ccc(F)cc2F)CC3)c(C)o1	·	·	–	·
CC1(C)CC(=O)c2cc(C(=O)Nc3ccccc3)c(=O)[nH]c2C1	·	·	–	·
